Only some compounds are listed: those with a hit (about 16% of all), similar ones and a draw of the others.
DT40 TDP1 no CPT = qHTS for Inhibitors of human tyrosyl-DNA phosphodiesterase 1 (TDP1): qHTS in cells in absence of CPT. hit rate 15% among 420,000. DT40 Tdp1-/- hTDP1 cells, no CPT, ATP luminescence, 48 h. Potency, µM (highest dose often 46.2 µM), hits mostly inhibitors. AID 686978, 2013; also: nearly all actives have a fitted effect of over 55% in size
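Growth of hTDP1-complemented DT40 Tdp1-knockout cells is measured by ATP luminescence after at least 48 hr compound exposure at 37 °C, with DMSO substituting for the 20 nM CPT used in the parallel screen.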
miR-21 act = qHTS Assay for Modulators of miRNAs and/orActivators of miR-21. AID 2288, 2010. 340,000 tested, under 10 active. HeLa miR-21 FLuc reporter, luciferase, 48 h. Potency, µM (doses to about 38.3 µM), actives largely listed as activators;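 also: miR-21 action dims this reporter so a rising signal means less miR-21 action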
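Luminescence from a firefly luciferase reporter carrying a miR-21 binding site downstream, stably expressed under a CMV promoter in HeLa cells that make miR-21 endogenously, reports miRNA modulation after 48 h compound exposure up to approximately 40uM final.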
DT40 TDP1 CPT = qHTS for Inhibitors of human tyrosyl-DNA phosphodiesterase 1 (TDP1): qHTS in cells in presence of CPT; hit rate 12% among 420,000; chicken DT40 Tdp1-/-;hTDP1 cells + 20 nM CPT, ATP luminescence, 48 h; Potency, µM (highest dose often 46.2 µM), usual class: inhibitors; AID 686979, 2013; also: nearly all actives have a fitted effect of over 55% in size
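Cell growth measured by CellTiter-Glo luminescence after a minimum 48 h, 37 C compound exposure with 20 nM CPT in Tdp1-knockout DT40 cells stably expressing hTDP1, seeded 400/well; qHTS titration format.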
TDP1 block = qHTS Assay for Inhibitors of Tyrosyl-DNA Phosphodiesterase (TDP1). Tyrosyl-DNA phosphodiesterase 1 (Homo sapiens), Q9NUW8. recombinant TDP1, AlphaScreen DNA substrate cleavage. Potency, µM (doses to about 130 µM), usual class: inhibitors. hit rate 0.28% among 350,000. AID 485290, 2010; also: nearly all actives have a fitted effect of over 40% in size
Target sequence (Q9NUW8 whole entry, looked up): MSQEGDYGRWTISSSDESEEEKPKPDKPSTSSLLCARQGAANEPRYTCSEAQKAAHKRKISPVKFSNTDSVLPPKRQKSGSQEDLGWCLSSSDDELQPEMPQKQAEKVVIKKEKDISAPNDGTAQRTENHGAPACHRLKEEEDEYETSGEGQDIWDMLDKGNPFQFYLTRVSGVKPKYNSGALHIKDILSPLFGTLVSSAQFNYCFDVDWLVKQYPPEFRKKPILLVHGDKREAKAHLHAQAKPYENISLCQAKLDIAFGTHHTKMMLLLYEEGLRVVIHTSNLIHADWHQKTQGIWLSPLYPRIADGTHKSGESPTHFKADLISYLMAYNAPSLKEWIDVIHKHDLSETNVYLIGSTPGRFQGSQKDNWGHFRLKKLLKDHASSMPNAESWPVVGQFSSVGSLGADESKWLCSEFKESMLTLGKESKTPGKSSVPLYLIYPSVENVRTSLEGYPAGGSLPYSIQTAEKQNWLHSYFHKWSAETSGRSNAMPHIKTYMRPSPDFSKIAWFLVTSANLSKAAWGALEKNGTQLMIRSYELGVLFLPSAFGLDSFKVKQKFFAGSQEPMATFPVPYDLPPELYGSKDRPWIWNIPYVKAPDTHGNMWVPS
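Signal: AlphaScreen proximity between streptavidin donor and anti-FITC acceptor beads on intact substrate. Reaction: Tdp1 1 nM, substrate 15 nM final, 5 min RT after 15 min compound preincubation.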
uPA generation = qHTS for Inhibitors of Cell Surface uPA Generation; cell surface uPA generation assay, qHTS; hit rate 0.31% among 330,000; Potency, µM (doses to about 38.3 µM), usual class: inhibitors; active = well fitted inhibition curve with a large enough effect; inconclusive = small, poorly fitted or top-dose-only effect; inactive = no such curve, though single readings can be large or run the other way; tested in mouse RAW 264.7 cells; also: nearly all actives have a fitted effect of over 55% in size
Hits are given with their value; . = inactive; ? = inconclusive; / = not tested or not shown; [ ] = another dose, or the depositor's remark. Unless noted, calls follow the shape of the dose curve; as a rule, active = well fitted curve in the direction sought with a large enough effect; inconclusive = small, poorly fitted or top-dose-only effect, or another doubt; inactive = no such curve, though single readings can be large; an effect the other way counts as inactive or inconclusive.

SMILES	DT40 TDP1 no CPT	miR-21 act	DT40 TDP1 CPT	TDP1 block	uPA generation
Cc1ccc(S(=O)(=O)/C(C#N)=C/c2c(N3CCOCC3)nc3c(C)cccn3c2=O)cc1	?	.	.	.	.
CC(=O)[C@H](CC(C)C)NC(=O)[C@@H](CC(C)C)NC(=O)[C@H](CC(C)C)NC(=O)OCc1ccccc1	0.19µM	/	0.15µM	.	/
O=C(NCCOc1nc(N2CCCCC2)nc(N2CCCCC2)n1)Nc1ccccc1	23.1µM	.	?	.	.
CN(C)c1ccc(NC(=S)NC23CC4CC(CC(C4)C2)C3)cc1	?	.	29.1µM	.	.
COc1ccc(C(=O)NC2CCCc3ccccc32)cc1[N+](=O)[O-] (centres undefined)	3.7µM	.	5.2µM	.	.
C=C1C(=O)[C@]23C[C@H]1CC[C@H]2[C@]1(C)[C@@H](O)CC[C@@](C)(C(=O)O)[C@H]1C[C@@H]3O	2.9µM	/	2.3µM	/	/
Cc1c(C(=O)NCc2cccc(Br)c2)oc2ccc3c(c12)C(=O)CC(C)(C)O3	14.6µM	.	?	.	/
Cc1cc2oc(=O)cc(-c3cc4ccccc4o3)c2cc1O	23µM	.	26µM	/	.
COc1ccc(N(C(=O)c2ccncc2)S(=O)(=O)c2ccc(F)cc2)cc1	/	.	/	.	/
CN(Cc1cccs1)c1nc(-c2cccnc2)nc2ccccc12	?	.	23.1µM	.	.
COc1ccc(C(=O)Nc2c(N)nc(SCC(=O)N3CCC(C)CC3)[nH]c2=O)cc1	.	.	.	.	.
COc1ccccc1-n1cnnc1SCC(=O)c1cc(C)n(Cc2cccs2)c1C	?	.	?	.	.
COc1cccc2oc3ccc(C#Cc4ccccn4)cc3c(=O)c12	?	.	12µM	/	?
O=C(NCc1ccncc1)c1nnc(Cc2c(F)cccc2Cl)o1	.	.	.	.	.
c1ccc2c(c1)OCC(c1csc3ncnc(N4CCOCC4)c13)O2 (centres undefined)	?	.	?	.	.
CC1CCN(Cc2c(C(=O)N/N=C/c3cccc(C(F)(F)F)c3)nnn2-c2nonc2N)CC1	15µM	.	15µM	.	.
CCOC(=O)CCNC(=O)N1CCCC(C(=O)c2cccc(OC(C)C)c2)C1 (centres undefined)	?	.	?	/	.
O=C(C1CCCCC1)N(Cc1cccnc1)c1nc2c(F)cccc2s1	21µM	.	21µM	.	/
CNC(=S)N/N=C/c1ccccc1OCC(=O)O	.	.	.	/	.
O=C(CCS(=O)(=O)c1ccc(F)cc1)Nc1nnc(-c2ccco2)o1	?	/	?	.	.
O=C(NC(=S)Nc1ccc(S(=O)(=O)N2CCCCC2)cc1)c1cccs1	18.4µM	.	25.9µM	.	.
COc1ccc(-c2nc3cccc(C)n3c2Nc2ccc(C)cc2)cc1	12.6µM	/	20µM	.	/
Cc1cc(NC(=O)Cn2c(=O)n(CCCCC(=O)NC3CCN(Cc4ccccc4)CC3)c(=O)c3ccccc32)n[nH]1	/	.	/	.	/
COc1cc(-c2nnc(SCC(=O)c3cc(C)n(CC4CCCO4)c3C)o2)cc(OC)c1OC (centres undefined)	?	.	21µM	.	.
COCc1ccc(CN2Cc3cc(Cl)ccc3OC(C)C2)o1 (centres undefined)	.	/	.[9.04 µM]	/	/
SMILES	DT40 TDP1 no CPT	miR-21 act	DT40 TDP1 CPT	TDP1 block	uPA generation
CC(C)C[C@H](NC(=O)c1nc[nH]c1C(=O)N1CCN(c2ccccc2)CC1)C(=O)OC(C)(C)C	?	.	20.6µM	.	.
CS(=O)(=O)c1nc(-c2ccccc2)c(-c2ccccc2)[nH]1	.	.	.	.	.
COc1ccc(NC(=O)c2c(NCc3ccc(OC)c(OC)c3OC)sc3c2CCC3)c(OC)c1	15µM	.	13µM	.	/
O=C(CN1CCN(Cc2ccccc2)CC1)c1c[nH]c2ccccc12	.	.	?	.	.
Cc1cc(C(=O)Nc2c(C)nn(Cc3ccccc3Cl)c2C)no1	.	.	.	.	/
CC1=NN(C(=O)Cn2nc([N+](=O)[O-])c(Br)c2C)C(O)(C(F)(F)F)C1 (centres undefined)	21µM	.	23µM	.	.
Cc1ccnc(NC(c2cccc(O)c2)c2ccc3ccc(C)nc3c2O)c1 (centres undefined)	?	.	?	/	/
Cc1cccc(/C=N/NC(=O)c2cc(C3CC3)nc3ccccc23)n1	.	.	.	.	.
Cc1cccc(NC(=O)C2CCN(S(=O)(=O)c3cccs3)CC2)c1	.	.	.	.	.
Cc1sc2ncnc(N3CCC(C(=O)NNC(=O)COc4ccccc4F)CC3)c2c1C	?	/	?	/	.
COc1ccc(C2c3c(-c4ccccc4O)n[nH]c3C(=O)N2CCc2ccccc2)cc1 (centres undefined)	16µM	.	?	.	/
Oc1c(C(c2ccco2)N2CCOCC2)sc2ncnn12 (centres undefined)	.	.	.	.	.
CSc1nnc(-c2ccncc2)n1/N=C/c1cn(-c2ccccc2)nc1-c1ccc(Cl)cc1	?	.	?	/	.
O=C(O)/C=C/c1cn(-c2ccccc2)nc1-c1ccccc1	.	.	.	/	.
CCOC(=O)c1ccc(N2C(=O)c3[nH]nc(-c4ccc(OC)cc4)c3C2c2ccccc2Cl)cc1 (centres undefined)	23µM	.	18µM	.	/
CCCCN(CC)S(=O)(=O)c1ccc(C(=O)Nc2nnc(-c3cccs3)o2)cc1	10.3µM	?	14.6µM	.	.
COc1ccc2c(c1OC)C(=O)N1C2SC[C@H]1C(=O)NC1CC(C)(C)NC(C)(C)C1 (some centres undefined)	.	.	.	.	.
O=C(CSc1nc2ccccc2c(=O)[nH]1)Nc1cccc([N+](=O)[O-])c1	.	.	.	.	.
Cc1ccc(CN2CCCN(C)CC2)c(C)c1	?	.	?	/	.
COc1ccccc1NC(=O)C1CCCN(c2nc(C)cc(C)n2)C1 (centres undefined)	.	.	.	.	.
COc1cccc(C(c2sc3nc(C)nn3c2O)N2CCN(C(=O)c3ccco3)CC2)c1 (centres undefined)	.	.	.	.	.
CN(C)c1ccc(CNC(=O)c2sc3ncccc3c2-n2cccc2)cc1	20.6µM	.	16.4µM	.	/
CCOC(=O)c1sc(=S)n(-c2ccccc2)c1NC(C)=O	.	.	.	/	.
COc1ccc(N(CC(=O)NCCSCc2ccc(C)cc2)S(=O)(=O)c2ccccc2)cc1	7.3µM	.	?	.	.
Cc1ccc(C)n1-c1c(C(=O)NCC(C)c2ccccc2)sc2ncccc12 (centres undefined)	18.4µM	.	20.6µM	.	/
Cc1cc(C(=O)CSc2nnc(-c3cccnc3)n2-c2ccccc2F)c(C)n1CC1CCCO1 (centres undefined)	23µM	.	.	.	.
Cc1ccc2nc(Cl)c(/C=N/n3c(C)nnc3C)cc2c1	21µM	.	?	.	.

Screening results from PubChem.
